Most compounds without a hit are left out; they make up all but 3% or so of the library.
ROMK primary: human ROMK K+ channel modulation, primary screen; P48048; B-score at 10 µM; actives 2% (n = 130,000); Tet-inducible ROMK, thallium flux fluorescence; actives lie on both sides;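 active = signal ratio slope over the read window, or its plate-corrected B-score, at least 3 SD from the plate mean, either direction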;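 also: B-score of the F/F0 ratio slope over 7 to 12 s after thallium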
Target sequence (P48048 whole entry, looked up): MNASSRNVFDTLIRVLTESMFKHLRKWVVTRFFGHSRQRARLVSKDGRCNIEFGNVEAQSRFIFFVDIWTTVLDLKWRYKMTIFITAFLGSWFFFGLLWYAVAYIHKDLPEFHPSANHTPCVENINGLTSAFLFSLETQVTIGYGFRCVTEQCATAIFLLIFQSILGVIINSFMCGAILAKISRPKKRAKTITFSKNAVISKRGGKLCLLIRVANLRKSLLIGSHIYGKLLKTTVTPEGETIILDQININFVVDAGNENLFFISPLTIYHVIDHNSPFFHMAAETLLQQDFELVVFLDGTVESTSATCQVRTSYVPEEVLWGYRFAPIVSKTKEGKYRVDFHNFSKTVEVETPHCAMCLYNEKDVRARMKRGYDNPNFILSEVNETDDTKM
m-calpain inh: blocks pig calpain II enzyme activity | purified calpain II, fluorogenic peptide substrate, 30 min | inhibition, % at 16 µM | actives 0.37% (n = 220,000) | AID 1236;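 active = inhibition above about 50%, limit read from the data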
TNF necrop inh: TNF-alpha cell death inhibition in Jurkat FADD-/- cells; Jurkat FADD-/- TNF necroptosis rescue, ATP luminescence, 24 h; 0 = TNF only, 100 = no-TNF cells; activation (protection from cell death), % at 10 µM; actives 0.068% (n = 220,000);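 active = activation, meaning protection from cell death, of at least 50% relative to plate controls; inactive = activation below 50%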;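 also: necroptosis triggered by 40 ng/mL TNF-alpha added together with compound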
zVAD death inh: L929 zVAD cell death inhibition. L929 zVAD necroptosis rescue, ATP luminescence, 24 h; with zVAD 60 µM. viability rescue, % at 10 µM. actives 0.38% (n = 220,000). AID 1377;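 active = activation, scaled between plate controls, above about 75%, limit read from the data; inactive = activation under that limit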;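 also: 0% = zVAD with DMSO and 100% = DMSO alone without zVAD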
14-3-3 Bad PPI: disrupts binding of bovine 14-3-3 zeta to phospho-Bad peptide; inhibition, % at 21.7 µM; actives 0.71% (n = 220,000); TR-FRET 14-3-3zeta/Dy647-pBad peptide displacement, 1 h; P63103;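 active = inhibition above about 70%, limit read from the data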;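 also: 0% = full 14-3-3 plus peptide FRET controls and 100% = background without 14-3-3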
Efa HMGR inh: inhibitors of class II HMG-CoA reductase from Enterococcus faecalis; actives 0.41% (n = 190,000); purified E. faecalis HMGR, NADPH absorbance 340 nm kinetic; inhibition, % at 10 µM;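 active = inhibition above a set limit, the median over all tested compounds plus 3 SD, cut at about 9.5% in these data; inconclusive = no clear call, values can overlap the other calls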;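 also: enzyme runs in reverse so mevalonate oxidation gives rising NADPH absorbance; 0% = complete reaction with DMSO and 100% = background rate lacking mevalonate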
ROMK retest: confirmation of human ROMK potassium channel modulators; shares compounds with ROMK primary; ROMK thallium flux, fluorescence ratio; stronger effect = lower value; normalized thallium flux (F/F0 slope) at 10 µM; actives 54% (n = 3,000); AID 1917;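 active = Flux at 10 µM at least 3 SD below or above vehicle control mean in one or both replicates; inconclusive = no clear call, values can overlap the other calls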
* = called active by the depositor; i = inactive; u = inconclusive; x = not tested or not shown; ! = not confirmed by another sample.

SMILES	ROMK primary	m-calpain inh	TNF necrop inh	zVAD death inh	14-3-3 Bad PPI	Efa HMGR inh	ROMK retest
COc1ccc(CNC(=O)CNS(=O)(=O)c2ccc(Cl)cc2)cc1	-0.19	-1	3	0	3	1	x
CCOC(CNc1ncnc2c1cnn2C)OCC	x	-5	0	3	-12	-5	x
CN(C)CC/C=C1\c2cc(F)ccc2CSc2ccccc21	-3.2*	-11	5	1	-10	-2	0.061*
CSc1ccccc1NC(=O)CN(C)CC(=O)Nc1ccccc1N1CCOCC1	-1.3	-29	1	0	-9	-4	x
CC(C)Oc1cccc(-c2cc(C(=O)NC(=S)N(C)c3ccccc3C(=O)O)c3ccccc3n2)c1	x	-87	2	2	-10	-3	x
CCN(CC)S(=O)(=O)c1cccc(NC2=NCC(C)S2)c1 (centres undefined)	0.083	7	0	3	-4	-6	x
COC(=O)C1=C(N)OC2=C(C(=O)CC(C)(C)C2)C1c1cccnc1 (centres undefined)	4*	4	0	0	-12	1	0.072
CCC(CC)C(=O)Nc1c2cnn(-c3ccccc3)c2nc(=O)n1-c1ccccc1	-5*	-150	0	0	29	1	0.052*
Cc1ccccc1-n1c(SCC(=O)N(C)C2CCS(=O)(=O)C2)nnc1-c1ccncc1 (centres undefined)	0.57	-12	1	2	-5	-3	x
O=C(NCCc1nc(-c2ccccc2)cs1)c1ccc(Br)cc1	-1.7	3	2	0	0	5	x
O=[N+]([O-])c1cc(Oc2cccnc2)cc([N+](=O)[O-])c1	0.62	-4	0	0	-2	-1	x
CC1(C)Cc2ccccc2C(N/N=C/c2ccc(Cl)cc2)=N1	0.26	13	0	0	-4	-1	x
CN1C(=O)CC(N2CCN(CCN=CC3=C(O)CC(C)(C)CC3=O)CC2)C1=O (centres undefined)	0.97	-18	0	1	12	2	x
CCCCCCCCCCCCCCCCn1cc[n+](C)c1	-2.2	54*!	-28	6	95*	-6	0.065*
O=C(CN1CCN(C(c2ccccc2)c2ccccc2)CC1)N1CCN(c2ccccc2)CC1	-3.7*	0	4	1	5	x	0.063*
O=C(Nc1ccc(OCC(=O)N2CCC(Cc3ccccc3)CC2)cc1)c1ccco1	-3.1*	19	-1	0	2	-4	0.067*
Cc1nc2c(sc3nc4c(cc32)COC(C)(C)C4)c(=O)n1CC(=O)NCc1ccco1	4.1*	-32	-10	-1	2	-3	0.09
Cc1cccc(-c2csc(N)c2C(=O)OC(C)C)c1	0.48	3	-3	0	-6	4	x
Cc1cc(NC(=O)/C=C/C(=O)N(CC(=O)NC2CCCC2)c2cccc3ccccc23)no1	-4*	-30	-3	1	4	-10	0.056*
C/C=C/c1ccc(OCC(=O)OCc2csc(Nc3ccc(C)cc3)n2)c(OC)c1	-2.6*	-6	3	0	-1	-6	0.065*
CCc1ccccc1NS(=O)(=O)c1ccc(SC)cc1	-1.6*	32	-1	0	-7	-1	0.065*
CC(C)CCNC(=O)C(c1ccc(O)cc1)N(C(=O)C1COc2ccccc2O1)c1cccc(O)c1 (centres undefined)	-2.7*	-3	1	-2	-9	-10	0.055*
COCCn1nnnc1C(c1ccc(OC)cc1)N1CCC(C)CC1 (centres undefined)	x	-4	5	-1	5	1	x
Oc1ccc2cc(Br)ccc2c1CN1CCCC1	-0.52	-2	1	0	1	0	0.064*
CCOc1cc(N2CCOCC2)c(OCC)cc1NC(=O)COC(=O)c1cc(C)cc(C)c1	x	-34	3	2	-5	2	x
SMILES	ROMK primary	m-calpain inh	TNF necrop inh	zVAD death inh	14-3-3 Bad PPI	Efa HMGR inh	ROMK retest
CNC(=S)N1CCc2cc(OC)c(OC)cc2C1	x	-4	1	1	-3	x	x
CN1CCN(CCCNC(=O)c2cc3c(-c4ccc(Cl)cc4)nn(C)c3s2)CC1	x	-370	-2	69	0	-3	x
CCC(C)(C)NC(=O)Cn1c(-c2ccc(C)cc2)noc1=O	x	-8	2	0	5	x	x
COc1cc(/C=N/NC(=O)c2cc(C)oc2C)cc(OC)c1OC	0.48	-24	1	47	-16	-3	x
CCN(CC)CC(=O)Nc1ccc(-c2ccc(NC(=O)CN(CC)CC)c(OC)c2)cc1OC	-0.45	27	-4	9	-7	-3	x
COc1ccc(NC(=O)/C(C#N)=C/c2ccc(Sc3nncn3C)c([N+](=O)[O-])c2)cc1	-6.5*	-70	-5	-2	26	-2	0.036*
CN(CCC#N)S(=O)(=O)c1ccc2[nH]cc(C(=O)NCCc3ccccc3)c(=O)c2c1	-0.0023	-35	1	x	1	-1	x
CCCCOC(=O)Cn1c2ccc(OC)cc2c2nc3ccccc3nc21	-4.2*	-21	-4	0	17	1	0.056*
COc1ccc(C2=NOC(C(=O)NCc3ccco3)C2)cc1 (centres undefined)	3.9*	-4	-14	-1	-12	-7	u
CCOC(=O)c1ccccc1NC(=S)N1CCC(C)CC1	0.17	7	0	-1	-11	1	x
COc1ccc(-c2[nH]ncc2CN2CCC(C(=O)N3CCOCC3)CC2)c(F)c1	x	-27	1	4	-4	-2	x
Fc1ccc(-c2cc(C(F)(F)F)n3ncnc3n2)cc1	0.13	-85	1	3	21	0	x
CC(C)Oc1ccc(C(CC(=O)O)NC(=O)c2cccs2)cc1 (centres undefined)	0.68	10	1	0	-2	0	x
CCOC(=O)/C(=C/c1c(C)n(C)c2ccc([N+](=O)[O-])cc12)C(C)=O	-4.2*	-6	1	1	-1	-1	0.046*
Cc1ccc(C2CC(c3cccs3)=NN2C(=O)c2ccco2)o1 (centres undefined)	-5.5*	51*	0	1	2	-2	u
O=C(Nc1ccccc1)c1ccccc1OCC(O)CN1C(=O)c2ccccc2S1(=O)=O (centres undefined)	x	22	-1	0	8	-5	0.061*
C=C(C)CNC(=S)Nc1cccc(S(=O)(=O)NC2=NCCC2)c1	0.079	-2	-1	2	-12	1	x
Cc1ccc(C(=O)COc2cc(C)nc3nncn23)cc1	-1.1	0	2	1	0	x	x
COc1cc(C)nc(NC(=O)COc2ccc(Cl)cc2C)n1	x	11	-1	0	5	1	u
CCC(C)Sc1nc2c(c(=O)[nH]c(=O)n2C)n1CC(O)COc1ccccc1C (centres undefined)	-3.5*	-5	-4	1	-15	-5	0.066*

Compound activity: PubChem BioAssay, several laboratories
